Consider 52 compounds from ChEMBL document CHEMBL4513216, “Probing the Open Global Health Chemical Diversity Library for Multistage-Active Starting Points for Next-Generation Antimalarials” (ACS Infect Dis, 2020).

Hit rate of the full screen: of about 68,000 compounds, about 2,700 (4%) showed an effect of 50% or more. What follows is part of a selection rich in strong results, with near analogues and random picks from the rest.

For this test, the system named is Plasmodium berghei. The test can be described thus: Screen against P. berghei liver stage (PbLuc), transformed with Luciferase, at 2uM. The test is classed as functional, HepG2. The note with it: tested at 2 uM.
On to `CO[C@H]1CCN(Cc2ccccn2)[C@@H]2CN(Cc3ccco3)C[C@H]12`, for which the INHIBITION worked out at 23.7%. The result for `NC1CCN(C2CCN(c3ccc(-c4ccco4)cc3)CC2)CC1` reads 55.36%. The result for `CCc1cnc(CNC(=O)NCCc2ccc(O)cc2)s1` reads 47.59%; that for `Cc1noc(CN(C)C2CCCN(Cc3noc(C4CC4)n3)C2)n1` (configuration not stated), -23.42%. The result for `CCCc1nnc(N2CC[C@](C)(O)[C@H](C)C2)s1` reads 40.28%; that for `O=C(C1CCCC1)N1C[C@@H]2CCN(c3cnccn3)C[C@@H]2C1`, 28.75%; that for `CNS(=O)(=O)Cc1ccc(CNC(=O)c2cccc(C)n2)cc1`, 65.77%. As for `Cc1nc(S(=O)(=O)N2CCc3[nH]nc(CCC(C)C)c3C2)cn1C`, the INHIBITION is recorded as 26.75%. Consider `COc1cc(CN(C)C(=O)NCCC(=O)NC2CCCC2)ccc1SC`, for which the INHIBITION is listed as 49.88%. With `Cc1ccc(N2CC3(COCCN(Cc4cccnc4)C3)OCC2=O)s1` (configuration not stated), the INHIBITION is -5.44%. In the case of `OCCOc1cc(F)ccc1NCc1cccc(F)c1F`, the INHIBITION is reported as -19.62%.

Take `Cc1nc(C)n(CC2CCCN(c3ncnc4ccsc34)C2)n1` (configuration not stated): the INHIBITION amounted to -20.93%. In the case of `Cc1nc(C)n(CC2CN(Cc3cccc4ccccc34)CCO2)n1` (configuration not stated) it was -53.98%; in that of `Cc1ccc(CS(=O)(=O)Cc2nc(N)nc(N(C)C)n2)cc1`, -44.8%. With `CCCc1cc(=O)[nH]c(-n2nc(C3CC3)cc2N)n1`, the INHIBITION is -67.99%. The result for `CCn1c(=O)n(Cc2nc(C3CC3)no2)c2ccccc21` reads 30.82%. In the case of `CCCN(CCC)C1(Cc2cc(-c3cccc(O)c3)on2)COC1` it was 50.72%.

With `COc1cccc(-n2c(C)cc(C(=O)NCCCC(N)=O)c2C)c1`, the INHIBITION is reported as 30.29%. In the case of `Cc1cc(C(=O)N2CCC3(CC2)CC(c2cccnc2)C(=O)N3)no1` (configuration not stated) it was 12.68%. In the case of `COc1cccc(CCC2CCCN(C(=O)c3ccccn3)C2)c1` (configuration not stated) it was 26.74%. In the case of `CN(C)CCCC(=O)NC1CC(C)(C)Cc2nc(C(C)(C)C)ncc21` (configuration not stated) it was 35.56%; in that of `Cc1noc(C)c1-c1cncc(C2CCCN2Cc2ccncc2)n1` (configuration not stated), 27.8%. For the compound `O=C(C1CN(CC2CC2)CC12CCOCC2)N1CCCC1` (configuration not stated), the INHIBITION is 31.41%. As to `Cc1nc(=O)c(CC(=O)N2C[C@H]3CC[C@@H](C2)N(CC2CCC2)C3)c(C)[nH]1`, the INHIBITION came out at 25.47%. In the case of `Cc1nnc(CN(Cc2ccc3c(c2)OCO3)C2CCC(C)CC2)o1` (configuration not stated) it was -37.84%; in that of `CC(NC(=O)c1cc(=O)n(C)c(=O)n1C)c1ccccc1-n1cccn1` (configuration not stated), 50.97%. The result for `Cc1occc1C(=O)N1CCC2(CCCN(c3ncc(F)cn3)C2)C1` (configuration not stated) reads -13.37%; that for `CCn1ncc2c1NC(=O)C(C#N)C21CCCC1` (configuration not stated), -12.09%; that for `Cc1nc(CCN)cc(N2CCCN(C(=O)c3ccco3)CC2)n1`, 54.3%. The result for `Cc1ccc(C(=O)N2CC[C@@]3(O)CCCC[C@H]3C2)cc1` reads 16.45%; that for `COCC(C)(O)CNC(=O)c1cc(-c2cc(OC)ccc2OC)nn1C` (configuration not stated), 10.91%. For the compound `O=c1[nH][nH]c2cn(-c3ccccc3)c(=O)n12`, the INHIBITION was -73.41%. In the case of `CN(C)C(=O)[C@H]1C[C@H]2OCC[C@H]2N(Cc2ccc(F)cc2)C1` it was 35.38%. The result for `Cn1nc(C2CCN(CC(=O)NC3CC3)CC2)n(-c2ccccc2)c1=O` reads 60.64%; that for `CC(C)Oc1ncc(C(=O)N2CCC(NC(=O)C3CC3)CC2)cc1Cl`, -58.69%; that for `O=C(O)c1ccc(F)c(S(=O)(=O)Nc2c(F)cccc2-n2cccn2)c1`, 52.67%. As for `Cn1nccc1C(=O)N1CCC(n2cc(-c3ccsc3)nn2)CC1`, the INHIBITION came out at 15.68%. The result for `CCS(=O)(=O)N1CCC(Nc2ccc(C#N)cc2F)CC1` reads 1.36%; that for `O=C(c1cnccn1)N1C[C@@H]2OCC(=O)N(CC3CCCCC3)[C@@H]2C1`, -26.14%; that for `Cc1ncc(CN2CCN(c3ccc4nncn4n3)C(C)C2)s1` (configuration not stated), 64.71%. The result for `O=C([C@H]1CCCO1)N1CCC2(CC1)C(=O)N(CC1CC1)c1ccccc12` reads 58.95%. The result for `O=C(CC1CC1)N1CCO[C@H]2[C@H](OCCCn3cccn3)CC[C@@H]21` reads 37.74%; that for `Cn1cc(N2CCC3(CCCN(Cc4ccc(F)cc4)C3)C2=O)cn1` (configuration not stated), 51.26%. In the case of `O=C(CCCn1cncn1)N1CCC2(CCCNC2=O)C1` (configuration not stated), the INHIBITION was 43.1%.

As for `O=C(COCCOc1ccccc1)N1CCCC(n2ccnc2)C1` (configuration not stated), the INHIBITION stood at 29.12%. The result for `CCC[C@H]1CN(C(=O)CCn2ccccc2=O)C[C@@H]1NS(C)(=O)=O` reads 25.9%; that for `CN1C(=O)Cc2cc(-c3csc(CCN4CCOC4=O)n3)ccc21`, -35.62%. As to `COCCNc1nc(C)nc2c1CCN(CC1CCC(N)CC1)CC2` (configuration not stated), the INHIBITION was found to be 57.67%. As to `CN(C)C(=O)c1cc2c(nc1NCC1CC1)CCNCC2`, the INHIBITION was 43.06%. The result for `CCCNC(=O)C1(CC2CC(c3ccccc3OC)=NO2)CCOCC1` (configuration not stated) reads 51.57%. In the case of `COC(=O)CNC(=O)c1sccc1N(C)S(=O)(=O)c1ccc(Cl)cc1` it was 3.38%; in that of `COc1cccc(S(=O)(=O)NC(=O)CCC2CCCC2)c1`, 37.68%.
